Assay outcomes: PubChem, National Center for Advancing Translational Sciences (NCATS)
A selection: hits, their analogues and other compounds. The true share with any hit is near 3.8%.
GALK inhibitor – qHTS Assay for Inhibitors of Human Galactokinase (GALK): NCGC Sytravon Library Screen; 44,000 tested, under 10 active; Potency, µM (titrated, usually from 57.5 µM), without a hit: at the highest dose activity, negative = inhibition, usual class: inhibitors; recombinant GALK, Kinase-Glo ATP luminescence, 1 h;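 note: plate controls were full GALK reaction for no effect and reaction lacking GALK for full effect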
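Human GALK (5 nM) was incubated with 35 uM ATP and 100 uM galactose in 20 mM HEPES pH 8.0 with MgCl2, NaCl, DTT and BSA for 1 h at room temperature. Remaining ATP was measured by Kinase-Glo Plus luminescence.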
DRV1 agonist – qHTS for Agonists of Human Resolvin D1 Receptor DRV1; Probable G-protein coupled receptor 32 (Homo sapiens), O75388; CHO-K1 GPR32 beta-arrestin PathHunter luminescence, 90 min; zero percent set by DMSO-only wells; activation, % at 76.9 µM; actives 2.5% (n = 48,000);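 active = activation of at least 60% and not above a set upper limit, about 1 call in 100 departs from these limits; inconclusive = activation of 40% to 60%, or above that upper limit; inactive = activation under 40%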; note: 0% is about no effect
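Cells are plated overnight, treated with compounds in DMSO for 90 minutes at 37 °C, and developed with PathHunter detection reagent for 1 hour before luminescence is read; signal reflects beta-arrestin binding to GPR32 in engineered CHO-K1 cells.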
B2AR arrestin ag – qHTS assay of beta-arrestin-biased ligands of beta2-adrenergic receptor: NCGC Sytravon Library Screen. Potency, µM (doses to about 46.1 µM), hits mostly activators. HTLA Tango cells, beta-arrestin recruitment, luciferase luminescence, 18 h. AID 1347077, 2019. 44,000 tested, under 10 active;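 note: potency is the fitted concentration of half-maximal effect; 0% = DMSO and full agonism = EC100 isoproterenol or metaproterenol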
Target sequence (P07550 whole entry, looked up): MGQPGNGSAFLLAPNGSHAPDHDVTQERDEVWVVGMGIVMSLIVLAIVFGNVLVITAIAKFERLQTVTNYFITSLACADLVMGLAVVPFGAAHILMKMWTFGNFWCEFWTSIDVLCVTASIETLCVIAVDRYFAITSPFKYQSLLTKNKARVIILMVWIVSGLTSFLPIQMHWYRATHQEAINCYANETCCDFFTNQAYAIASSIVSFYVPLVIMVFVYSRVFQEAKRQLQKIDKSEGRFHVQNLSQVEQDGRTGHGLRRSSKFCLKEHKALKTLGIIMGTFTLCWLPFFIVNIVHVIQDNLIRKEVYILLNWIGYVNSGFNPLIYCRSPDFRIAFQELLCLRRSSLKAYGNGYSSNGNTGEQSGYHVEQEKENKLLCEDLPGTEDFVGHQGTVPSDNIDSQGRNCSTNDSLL
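Ligand-induced beta-arrestin recruitment to recombinant beta2-AR is measured via a tTA-driven luciferase reporter in Tango cells after 18 hr compound exposure at 37 degrees C. Concentrations span up to 46 microM.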
PTAP-TSG101 blk – qHTS Validation Assay for Inhibitors of HIV-1 Budding by Blocking the Interaction of PTAP/TSG101: Sytravon Library Screen; Tumor susceptibility gene 101 protein (Homo sapiens), Q99816; Fluorescence polarization, FITC-PTAP peptide/Tsg101, 20 min; Potency, µM (top dose mostly 115 µM), usual class: inhibitors; 44,000 tested, under 10 active; note: potency is the fitted concentration of half-maximal effect; 0% is about no effect
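Compounds pinned into 10 uM Tsg101 binding domain, then 50 nM FITC-PTAP peptide added in pH 7.5 HEPES buffer; FP read after 20 min, room temperature. Total S+P intensity flags fluorescent compounds; active cut-off <25 µM, efficacy <60%.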
SKOV3 invasion – Primary qHTS assay for Inhibitors of ovarian cancer metastasis using an organotypic tumor microenvironment (TME) model | SKOV3ip1-GFP adhesion/invasion on 3D omental model, fluorescence | Potency, µM (titrated, usually from 45.8 µM), for inactives: at the highest dose activity change, negative = inhibition, actives largely listed as inhibitors | actives 0.1% (n = 46,000) | AID 1963576, 2024;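 note: potency is the fitted concentration of half-maximal effect; plate controls were DMSO wells for no effect and tomatine positive control wells for full effect; nearly all actives have a fitted effect of over 65% in size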
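qHTS, 4-pt dose (0.36-46 umol/L); SKOV3ip1-GFP, 1,200 cells/well, no FBS; primary omental fibroblast/mesothelial co-culture 48 h pre-grown; 2 h RT + 16 h 37 C; PBS wash, 4% PFA; GFP count 488/509 nm.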
NTMT1 inhibitor – Primary qHTS for Inhibitors of N-terminal methyltransferase 1 (NTMT1): MTaseGlo Assay | NTMT1 MTase-Glo SAH luminescence, purified enzyme | N-terminal Xaa-Pro-Lys N-methyltransferase 1 (Homo sapiens), Q9BV86 | actives 2.5% (n = 59,000) | Potency, µM (doses to about 114 µM), for inactives: at the top dose activity change, negative = inhibition, hits mostly inhibitors;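 note: potency is the fitted concentration of half-maximal effect; plate controls were DMSO vehicle for no effect and no enzyme for full effect; nearly all actives have a fitted effect of over 65% in size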
* marks the source's active call; other numbers are inactive results; ! = not confirmed by another sample; [ ] = dose if it differs, or a comment. Unless noted, calls come from the whole dose curve; as a rule, active = well fitted curve in the direction sought with a large enough effect; inconclusive = small, poorly fitted or top-dose-only effect, or another doubt; inactive = no such curve, though single readings can be large; an effect the other way counts as inactive or inconclusive.

What do the screens show for `CC(=O)c1cccc(NC(=O)C2CCN(c3nnc(-n4cccc4)s3)CC2)c1`?
GALK inhibitor: 1%; DRV1 agonist: inconclusive; B2AR arrestin ag: inactive; PTAP-TSG101 blk: inactive; SKOV3 invasion: -8%; NTMT1 inhibitor: 6%

How did Cc1cc(C)cc(NC(=O)CSc2oc(-c3cccs3)nc2S(=O)(=O)c2ccccc2)c1 do in these assays?
GALK inhibitor: 6%; DRV1 agonist: -13; B2AR arrestin ag: inactive; PTAP-TSG101 blk: inactive; SKOV3 invasion: -2%; NTMT1 inhibitor: 1%

What do the screens show for `C[C@]12CC[C@@H]3c4ccc(O)cc4CC[C@H]3[C@@H]1C[C@@H](O)[C@@H]2O`?
DRV1 agonist: -4; NTMT1 inhibitor: inconclusive

Results for CCc1ccc(CNC(=O)CN2CCSc3ccccc32)cc1 ?
GALK inhibitor: 1%; DRV1 agonist: -11; B2AR arrestin ag: inactive; PTAP-TSG101 blk: inactive; SKOV3 invasion: inactive; NTMT1 inhibitor: 7%

What do the screens show for `CCOCCCNC(=O)C(c1ccc(OC)cc1)N(Cc1cccs1)C(=O)c1ccc(NC(C)=O)cc1` (stereo unspecified)?
GALK inhibitor: 0%; DRV1 agonist: -5; B2AR arrestin ag: inactive; PTAP-TSG101 blk: inactive; SKOV3 invasion: -8%; NTMT1 inhibitor: 6%

Results for Cc1cccc2nc(-c3cccnc3)c(Nc3ccc(C(C)C)cc3)n12 ?
GALK inhibitor: -8%; DRV1 agonist: 61*; B2AR arrestin ag: inactive; PTAP-TSG101 blk: inactive; SKOV3 invasion: inconclusive; NTMT1 inhibitor: 7%

How did CC(C)=CCCC(C)=CCCC(C)=CCCC(C)=CCCC(C)=CCCC(C)=CCCC(C)=CCCC(C)=CCCC(C)=CCO do in these assays?
SKOV3 invasion: 10%; NTMT1 inhibitor: -26%[57.5 µM]

Results for CCN(CC)CCNC(=O)c1c(C)[nH]c(/C=C2\C(=O)Nc3ccc(Cl)cc32)c1C ?
NTMT1 inhibitor: 25µM*

What do the screens show for `COC(=O)c1cc2sc(Cl)cc2n1CC(=O)Nc1cc(OC)cc(OC)c1`?
GALK inhibitor: 6%; DRV1 agonist: 89*; B2AR arrestin ag: inactive; PTAP-TSG101 blk: inactive; SKOV3 invasion: 7%; NTMT1 inhibitor: 5%

What do the screens show for `CN1CCC[C@@H]1c1cccnc1`?
DRV1 agonist: 0; NTMT1 inhibitor: 16µM*

How did Cc1cc(N2CCN(C)CC2)nc2ccc(NC(=O)Nc3ccccc3)cc12 do in these assays?
GALK inhibitor: -1%; DRV1 agonist: inconclusive; B2AR arrestin ag: inactive; PTAP-TSG101 blk: inactive; SKOV3 invasion: -21%; NTMT1 inhibitor: -12%

Results for CCNc1nc(NCc2ccc(F)cc2)c2cnn(C)c2n1 ?
GALK inhibitor: -3%; DRV1 agonist: 72*; B2AR arrestin ag: inactive; PTAP-TSG101 blk: inactive; SKOV3 invasion: -2%; NTMT1 inhibitor: -20%

What do the screens show for `Cc1ccc(C)c(Cn2c(=O)n(CCCCC(=O)NCc3ccc4c(c3)OCO4)c(=O)c3ccccc32)c1`?
GALK inhibitor: -2%; DRV1 agonist: -28; B2AR arrestin ag: inactive; PTAP-TSG101 blk: inactive; SKOV3 invasion: inactive; NTMT1 inhibitor: 89µM*

How did COc1ccc(NC(=O)Cn2c(SCc3ccc(C)cc3)nc3cccnc32)cc1OC do in these assays?
GALK inhibitor: -3%; DRV1 agonist: 49; B2AR arrestin ag: inactive; PTAP-TSG101 blk: inactive; SKOV3 invasion: -4%; NTMT1 inhibitor: -21%
